The panel holds about 79,000 compounds, 15% with a hit somewhere; the sample as a whole holds those more often. Cut-off read from the data, not from the text of the source: active = growth inhibition above about 70%; inactive = the rest.
Assays:
[1] = NCI Yeast Anticancer Drug Screen. Data for the rad50 strain (AID 155);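 note: 0% = growth of vehicle-only cultures of the same strain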; details: S. cerevisiae rad50 strain growth inhibition; at 50.0 µM; stronger effect = higher value
Outline: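 DNA repair mutant yeast, compound exposure, growth read-out; inhibition is taken relative to vehicle.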

[2] = NCI Yeast Anticancer Drug Screen. Data for the mec2-1 strain (AID 157); details: S. cerevisiae mec2-1 strain, at 50.0 µM, stronger effect = higher value
Outline: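 Vehicle-treated cultures served as reference for growth inhibition of compound-exposed mec2-1 yeast.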

[3] = NCI Yeast Anticancer Drug Screen. Data for the sgs1 mgt1 strain (AID 161);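 note: 0% = growth of cultures given vehicle only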; details: S. cerevisiae sgs1 mgt1 strain, at 50.0 µM, stronger effect = higher value
Outline: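 Mutant yeast exposed to compound; growth scored against vehicle-only wells.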

[4] = NCI Yeast Anticancer Drug Screen. Data for the cln2 rad14 strain (AID 165);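 note: 0% = growth equal to vehicle treated cultures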; details: S. cerevisiae cln2 rad14 strain, at 50.0 µM, stronger effect = higher value
Outline: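 Each compound was tested on cln2 rad14 yeast. Inhibition of growth was calculated against vehicle-exposed controls.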

[5] = NCI Yeast Anticancer Drug Screen. Data for the bub3 strain (AID 167); details: S. cerevisiae bub3 mutant strain, at 50.0 µM, stronger effect = higher value
Outline: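 In this screen, a yeast mutant lacking normal mitotic checkpoint function is challenged with compound. Relative growth versus vehicle gives the inhibition value.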

[6] = NCI Yeast Anticancer Drug Screen. Data for the mlh1 rad18 strain (AID 175); details: S. cerevisiae mlh1 rad18 strain growth inhibition; at 50.0 µM; stronger effect = higher value
Outline: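 Vehicle-treated cultures served as the reference for growth inhibition in a yeast strain carrying DNA damage repair alterations exposed to each compound.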

Measured: growth inhibition

CCOC(=O)C1C(=O)CC(C)(O)C(C(=O)OCC)C1c1ccc(N(C)C)cc1 (stereo not given)
inactive: [1] -32.7% | [2] -15.7% | [3] -3.6% | [4] -37% | [5] -1.4% | [6] -10.2%

CCCCCC(O)(CCCC)CCCCC
inactive: [1] -10.7% | [2] -1.65% | [3] 1.85% | [4] 19.9% | [5] 1.75% | [6] 15.9%

Cc1cnc(Cl)[nH]1 (tested in a mixture with another compound)
inactive: [1] 2.7% | [2] 1.55% | [3] 2.15% | [4] -47.5% | [5] 14.8% | [6] -5.5%

CCCC(C)C1(CC)NC(C)(C)CC(C)O1 (stereo not given)
inactive: [1] 2.75% | [2] 0.8% | [3] -5.75% | [4] -29.4% | [5] 4.9% | [6] 1.2%

CC(=O)Nc1cc2cc(Br)ccc2oc1=O
inactive: [1] 28.9% | [2] 33.4% | [3] 18.9% | [4] 40% | [5] 50.1% | [6] 36.3%

CN1C(=O)N(C)C2(CCN(CCCCCCF)CC2)C1=O
inactive: [1] -10.2% | [2] -19.9% | [3] -34.2% | [4] -6.9% | [5] -18.6% | [6] -29.4%

O=C(c1ccc(F)cc1)c1ccc([N+](=O)[O-])cc1
inactive: [1] 8.85% | [2] 8.1% | [3] -1.7% | [4] -19.9% | [5] -14.1% | [6] 12.1%

CCCCN(CCO)CCO
inactive: [1] -4.95% | [2] -8.45% | [3] 9.3% | [4] 14.8% | [5] 9.4% | [6] 2.75%

COC(=O)/C=C(/Nc1ccccc1C(=O)O)C(=O)OC
inactive: [1] -5.55% | [2] 20.1% | [3] -5.15% | [4] 2.85% | [5] -16.1% | [6] -21.1%

CNCSc1ccccc1
inactive: [1] -6.6% | [2] -19.9% | [3] -1.75% | [4] -11.6% | [5] -30.1% | [6] -1.45%

CC(=O)CCn1c(=S)sc2ccccc21
inactive: [1] -6.3% | [2] 30.2% | [3] 59.5% | [4] 12.2% | [5] 29.7% | [6] -28.6%

COc1cc(C2c3cc4c(cc3OC3(OC)COC(=O)C23)OCO4)cc(OC)c1OC (stereo not given)
inactive: [1] 0.4% | [2] 13.4% | [3] 4.9% | [4] -13.9% | [5] -21.1% | [6] -21.4%

CCCCCCCCCc1cc(=O)c2ccc(OCc3ccccc3)cc2o1
inactive: [1] -42.5% | [2] -28.6% | [3] -21.1% | [4] -11.2% | [5] -28.6% | [6] -42%

O=C(Nc1ccsc1)c1ccccc1
inactive: [1] -10.8% | [2] -8.7% | [3] -19.3% | [4] -58.2% | [5] -27.4% | [6] -3.25%

Cc1ccccc1OS(=O)(=O)c1ccc(Br)cc1
inactive: [1] -4.2% | [2] 13.8% | [3] -4.15% | [4] -107% | [5] 24.8% | [6] -15.8%

Cc1cc(NC(=O)C(=O)Cc2cnc3ccccc3n2)c(S(=O)(=O)O)cc1Cl
inactive: [1] 1.45% | [2] 12.8% | [3] -2.7% | [4] -23% | [5] -11.2% | [6] -7.8%

Cc1ccc(Nc2ncnc3c2cnn3-c2ccccc2)cc1
inactive: [1] 9.7% | [2] 12.2% | [3] 43.5% | [4] -24.1% | [5] -2.35% | [6] 8.05%

Cc1cccc(C)c1NC(=O)C(=O)CC(=O)c1sc(Nc2c(C)cccc2C)nc1C
inactive: [1] 12.1% | [2] -10.9% | [3] 26.2% | [4] -22.9% | [5] 16.6% | [6] 16.9%

COC(=O)c1c(O)cc(OC)cc1OCc1ccccc1
inactive: [1] 10.7% | [2] -4.4% | [3] -4.8% | [4] 27.6% | [5] 31.4% | [6] 2.95%

COc1ccc(CSc2nc3ccccc3nc2-c2cccs2)cc1
inactive: [1] -16.2% | [2] -39.2% | [3] -43.8% | [4] -1.35% | [5] -24.9% | [6] -54.8%

Source: PubChem BioAssay (NCI)
